Screen size: about 220,000 compounds; about 8,200 (3.7%) were called active. This excerpt belongs to a sample that is enriched for actives. Unmarked numbers belong to inactive results.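 The calls were made as follows: active = compounds that reduced the stress-induced luciferase reporter signal by more than about 70% of percent inhibition (limit read from the data); inactive = the rest.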

The assay is described as follows: inhibitors of CHOP promoter induction, primary screen, cell-based, unfolded protein response, luciferase reporter (AID 2732).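 Also: 0% = tunicamycin plus vehicle and 100% = wells without tunicamycin.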 Conditions: CHO-K1 CHOP-promoter luciferase, tunicamycin-induced, 15-18 h; at 10 µM; stronger effect = higher value. (In general: In a reporter assay the amount or activity of a reporter protein is the signal.)
For orientation: inhibition means the relative decrease from the control value, in per cent. `CC(C)(C)C(=O)OCc1nc(-c2ccc(O)c(O)c2)cs1`: the inhibition is -105%.

For the molecule `CC1(C)Oc2ccc3ccc(=O)oc3c2/C(=C/NCCO)C1=O`, the inhibition was 7.95%.

With `C=C(C)C(=O)O[C@H]1C/C(C)=C\C(=O)/C=C(\C)[C@H](O)[C@@H]2OC(=O)C(=C)[C@@H]21`, the inhibition was 107% (active).

As for `CSc1nnc(-c2ccc(C(F)(F)F)cn2)o1`, the inhibition is -2.28%.

As to `Oc1ccc(N=Cc2c(O)ccc3ccccc23)cc1`, the inhibition is 40.5%.

With `C=CCN(C(=O)Nc1ccc2c(c1)nc(C)n2C)c1ccccc1`, the inhibition was -18.2%.

For `Cn1c(=O)c2c(nc(NCCc3ccccc3)n2Cc2ccccc2)n(C)c1=O`, the inhibition is 61.2%.

For `CC(C)NC(=O)c1ccc(Cl)cc1Cl`, the inhibition is 12.1%.

As for `Cc1onc(-c2ccc(Cl)cc2)c1-c1ccnn1S(=O)(=O)c1ccc(Cl)cc1`, the inhibition was 57.9%.

For the molecule `Cc1cccc(NC(=S)NC(=O)c2ccc(Br)o2)c1`, the inhibition is -36.1%.

`Cc1cc(Nc2ccc(N3CCOCC3)cc2)c2cccc(C)c2n1`: the inhibition was -27.9%.

For the molecule `O=C(NCCCN1CCOCC1)c1ccc([N+](=O)[O-])cc1[N+](=O)[O-]`, the inhibition is -3.24%.

`Cc1cc(-c2nc(C)c(-c3nnc(SCC(=O)Nc4ccccc4)n3C)s2)no1`: the inhibition is 5.16%.

On to `Cc1cc(C(=O)OCC(=O)Nc2nccs2)c2ccccc2n1`, for which the inhibition is 23.3%.

In the case of `C/C(=N\N)c1c(-c2ccccc2)c2cc(Br)ccc2[nH]c1=O`, the inhibition is -1.78%.

On to `CCOC(=O)CN(C(=O)COc1nc(C)cc(C)c1C#N)c1ccc(Cl)cc1`, for which the inhibition was 23.1%.

As to `CCOC(=O)COc1nc(C)cc(C(F)(F)F)c1C#N`, the inhibition was 16.9%.

Take `CCOC(=O)N1CCN(C(=O)C2CCN(c3ncnc4c3sc3cccc(F)c34)CC2)CC1`: the inhibition was 85.7% (active).

As for `CN(C)c1cc(-c2ccc(F)cc2)oc(=O)c1Cl`, the inhibition was 12.7%.

`COc1ccc(CCN2C(=O)c3[nH]nc(-c4ccccc4O)c3C2c2ccc(C)cc2)cc1OC` (configuration not stated): the inhibition is 75.2% (active).

In the case of `CCc1ccccc1NC(=O)c1cccs1`, the inhibition was 39.1%.

In the case of `CCOC(=O)Cn1c2c(c(-c3ccccc3OC)cc1=O)CCCC2`, the inhibition is 77.2% (active).

On to `O=C(Nc1ccnc(-c2ccncc2)n1)c1cccs1`, for which the inhibition is 10.6%.

As for `CCC1(C)Cc2c(sc3nc(SC)[nH]c(=O)c23)CO1` (configuration not stated), the inhibition is 10%.

On to `CCn1c(SCc2ccc(C)cc2)nnc1-c1nn(-c2ccccc2)ccc1=O`, for which the inhibition was 28.9%.

`Cc1cccc(-n2c(C)cc(/C=N\NC(=O)c3cccs3)c2C)c1`: the inhibition was 13.8%.

Regarding `CN1C(=O)/C(=C/c2ccc(C(=O)NC3CCCC3)cc2)Oc2ccccc21`, the inhibition is 101% (active).

As to `CN(C)S(=O)(=O)c1ccc(Cl)c(NC(=O)COC(=O)CC(NC(N)=O)c2ccc(Cl)cc2)c1` (configuration not stated), the inhibition was -8.1%.

As for `N/C(=N\OC(=O)Nc1ccccc1)c1ccno1`, the inhibition was -5.09%.

Consider `O=C(CC(O)(C(F)(F)F)C(F)(F)F)Nc1ccc(Cl)c(Cl)c1`, for which the inhibition is 86% (active).

As to `CC(C)(C)c1cc(NC(=O)NN2CCOCC2)nn1-c1c(Cl)cc(Cl)cc1Cl`, the inhibition is 11.2%.

For `C=CCn1c(-c2ccc(Cl)cc2)ccc(C#N)c1=O`, the inhibition was 82.2% (active).

`O=C(NCc1ccccc1Cl)NC(=O)c1csc([N+](=O)[O-])c1`: the inhibition is -5.11%.

Regarding `COC(=O)c1cc(C(=O)OCC(=O)Nc2cc(C)on2)cc([N+](=O)[O-])c1`, the inhibition is 4.62%.

On to `Oc1c(CN2CCN(c3ccc(F)cc3)CC2)cc(Cl)c2cccnc12`, for which the inhibition was 92% (active).

With `O=C(Nc1ccccc1)O/N=C1\CCCCC1c1ccc([N+](=O)[O-])cc1[N+](=O)[O-]` (configuration not stated), the inhibition was 22.1%.

As to `Cc1ccc(/C=N/NC(=O)COc2ccccc2-c2ccccc2)cc1`, the inhibition was 90.4% (active).

Take `O=C(CN1CCN(C2CCCCC2)CC1)Nc1ccccc1N1CCCCC1`: the inhibition was 59.2%.

As for `Cc1nc(-c2nnc(SCC(=O)Nc3cc(C(F)(F)F)cc(C(F)(F)F)c3)n2C)cs1`, the inhibition is 61.4%.

As to `O=C(CCc1ccccc1)Nc1ncc([N+](=O)[O-])s1`, the inhibition is -9.45%.

As for `O=C1N/C(=C/c2cccn2-c2ccccc2)C(=O)N1c1cccc(Cl)c1`, the inhibition is 86.8% (active).

As for `Cn1c2ccc(F)cc2c2nnc(NN)nc21`, the inhibition was 13.9%.

As for `COC(=O)c1ccc(NC(=O)Nc2ccc(C)cc2)cc1`, the inhibition is 26.6%.

With `COc1ccccc1N1CCN(C(=O)c2ccc(S(=O)(=O)N3CCCCC3)cc2)CC1`, the inhibition is 10.2%.

Consider `O=[N+]([O-])c1cccc(-c2nnc3c4ccccc4c4ccccc4n23)c1`, for which the inhibition was 96.5% (active).

With `O=C(O)c1cccnc1Sc1ncnc2sc3c(c12)CCC3`, the inhibition was -7.08%.

As to `NC1=NC(=O)C(Cc2cccc(Cl)c2Cl)S1` (configuration not stated), the inhibition is -11.3%.

In the case of `Cc1cc(NC(=O)CSc2nc3ccccc3n2CC(C)C)no1`, the inhibition is -2.4%.

Regarding `S=c1[nH]nc(-c2ccccc2)n1/N=C/c1c[nH]c2ccccc12`, the inhibition is 30.5%.

Consider `O=C(Nc1ccccc1C(F)(F)F)c1cc(-c2ccc(O)cc2)on1`, for which the inhibition is 105% (active).

Consider `COc1ccc(C(C)=O)cc1COc1ccc(Cl)c(C)c1`, for which the inhibition is 5.12%.

For `c1ccc(-n2ncc3c(N4CCCC4)ncnc32)cc1`, the inhibition was -22.2%.

In the case of `COc1cc(OC)c2ccc(=O)oc2c1C(CCN1CCN(c2ccccc2)CC1)c1ccc2c(c1)OCO2` (configuration not stated), the inhibition is 6.77%.

As for `O=C(N/N=C\c1cc(Br)c(Br)o1)C1COc2ccccc2O1` (configuration not stated), the inhibition is 6.22%.

Regarding `CSC1=NC2(C)CCCCC2C12C=CC(=O)C=C2` (configuration not stated), the inhibition was -8.01%.

As for `COc1ccc(/C=N/NC(=O)Cn2cc(C(F)(F)F)ccc2=O)cc1`, the inhibition is -10.7%.

On to `COc1cccc(/C=N/NC(=O)c2cccc([N+](=O)[O-])c2)c1OS(=O)(=O)c1ccc(C)cc1`, for which the inhibition was 0.84%.

With `COCCCn1c(-c2cccs2)nc2nc3ccccc3nc21`, the inhibition is -15%.

For the molecule `Fc1c(F)c(C(F)(F)F)c(F)c(F)c1N1CCN(c2ccc3nnc(C(F)(F)F)n3n2)CC1`, the inhibition is 72.7% (active).

Consider `O=C(NC1CCN(Cc2ccccc2)CC1)c1ccccc1F`, for which the inhibition was 22.9%.

Take `CCOC(=O)C1CCN(c2c(Nc3cc(C)cc(C)c3)c(=O)c2=O)CC1`: the inhibition is 4.73%.

Consider `O=c1cc(N2CCN(Cc3ccccc3)CC2)c(-c2ccccc2)n[nH]1`, for which the inhibition is 26.9%.

For the molecule `Cc1ccccc1NC(=O)CNc1ccccc1N1CCCCC1`, the inhibition is 89.1% (active).

Consider `N=c1n(Cc2ccc(Cl)cc2)c2ccccc2n1CC(O)c1ccco1` (configuration not stated), for which the inhibition is 86.2% (active).

For the molecule `C#CCNc1nc(C(C)C)nc2c1nnn2Cc1ccccc1F`, the inhibition was 89.8% (active).

For `CN(C)S(=O)(=O)c1ccc(NC(=O)COC(=O)Cn2[nH]c(=O)c3ccccc3c2=O)cc1`, the inhibition was 0.58%.

Consider `Cc1cnc(NC(=O)CSc2nnc(C)s2)s1`, for which the inhibition was 22.4%.

Regarding `O=C(C1CC1)N1CCN=C1SCc1ccc(Cl)cc1`, the inhibition is 5.04%.

In the case of `O=C(Cn1cnc2c(nnn2Cc2ccc(F)cc2)c1=O)NCc1ccc2c(c1)OCO2`, the inhibition is 37.3%.

In the case of `CC(=O)N/C(=C\c1ccc(F)cc1)C(=O)NC(Cc1ccccc1)C(=O)O` (configuration not stated), the inhibition was 2.9%.

Take `CCCCSc1nnc2c(n1)OC=Nc1ccccc1-2`: the inhibition was -26.6%.

As for `O=S(=O)(c1ccc(F)cc1)N1CC=C(c2ccccc2)CC1`, the inhibition was 5.87%.

For `COc1cc(C2CC(=O)c3cnc(NC(C)=O)nc3C2)cc(OC)c1OC` (configuration not stated), the inhibition is 30.2%.

Turning to `CCOC(=O)c1cn(CC)c2cc(F)c(F)cc2c1=O`, the inhibition is -15.5%.

On to `Cc1nc(-c2ccccc2)sc1-c1nnc(C2CC2)o1`, for which the inhibition was -9.64%.

Regarding `NC1=NC[C@@H](Cc2ccc(O)cc2)N1CC1CCCCC1`, the inhibition is -9.28%.

In the case of `CC(C)Cn1c(N)c(C(=O)NCc2cccs2)c2nc3ccccc3nc21`, the inhibition was 89% (active).

Consider `Cc1ccc(N2NC(=O)/C(=C/C=C/c3ccco3)C2=O)cc1C`, for which the inhibition is 5.23%.

`CCOc1ccc(N2CC(C(=O)N/N=C/c3sccc3C)CC2=O)cc1` (configuration not stated): the inhibition was 17.4%.

For the molecule `CCOC(=O)COc1ccc([N+](=O)[O-])cc1`, the inhibition was 3.34%.

As for `O=C(Nc1ccccc1N1CCCCC1)c1ccc2nccnc2c1`, the inhibition is 79% (active).

Regarding `CNC1(c2nnnn2-c2c(C)cccc2C)CCOC(C)(C)C1` (configuration not stated), the inhibition is 1.67%.

Take `CCN(CC)S(=O)(=O)c1ccc(C)c(NC(=O)COc2ccc(Br)cc2Cl)c1`: the inhibition is 88% (active).

As for `CCOC(=O)CN(Cc1ccc(OC)c(OC)c1)S(=O)(=O)c1ccc(OC)cc1`, the inhibition is -1.05%.

For the molecule `NC(=O)[C@H]1CC2(CC(c3cccc(NC(=O)[C@H]4CCC(=O)N4)c3)=NO2)CN1C(=O)c1ccccc1C(=O)c1ccccc1` (some centres not stated), the inhibition was -11.9%.

`CCOC(=O)CC1C(=O)NCCN1c1nc2c(C)cccn2c(=O)c1/C=C1\SC(=S)N(C(C)CC)C1=O` (configuration not stated): the inhibition is 5.91%.

`Cc1sc2nc(CSCC(=O)Nc3c(Cl)cccc3Cl)[nH]c(=O)c2c1C`: the inhibition is 0.31%.

For the molecule `CCOC(=O)C1(S(=O)(=O)c2ccccc2)CCN(Cc2ccccc2)CC1`, the inhibition is -6.62%.

Take `NS(=O)(=O)c1ccc(CNC(=O)c2cnccn2)cc1`: the inhibition is -3.79%.

Consider `CCn1c(SCC(=O)N/N=C/c2ccncc2)nc2ccccc21`, for which the inhibition is 24.8%.

Regarding `CC(=O)NCC(O)c1ccc([N+](=O)[O-])cc1` (configuration not stated), the inhibition was 5.99%.

With `Cc1cccc(C)c1NC(=O)CSc1ccc([N+](=O)[O-])cn1`, the inhibition was -10.4%.

These data come from PubChem BioAssay AID2732 (Emory University Molecular Libraries Screening Center, 2010).
